An excerpt weighted towards active compounds, which were near 9.6% of everything screened.
Cav32 inh – Cav3.2 calcium influx blockers – cell-based, Fluo-4 calcium fluorescence, FDSS, MLSMR library, primary screen; Voltage-dependent T-type calcium channel subunit alpha-1H (Homo sapiens), O95180; Cav3.2-expressing cells; active compounds read low; B-score at 10 µM; actives 4% (n = 100,000); AID 449739, 2010;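 active = single-dose well whose peak fluorescence ratio is a statistical outlier from its plate by either plate-standardised score or position-corrected B-score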
Target sequence (O95180 whole entry, looked up): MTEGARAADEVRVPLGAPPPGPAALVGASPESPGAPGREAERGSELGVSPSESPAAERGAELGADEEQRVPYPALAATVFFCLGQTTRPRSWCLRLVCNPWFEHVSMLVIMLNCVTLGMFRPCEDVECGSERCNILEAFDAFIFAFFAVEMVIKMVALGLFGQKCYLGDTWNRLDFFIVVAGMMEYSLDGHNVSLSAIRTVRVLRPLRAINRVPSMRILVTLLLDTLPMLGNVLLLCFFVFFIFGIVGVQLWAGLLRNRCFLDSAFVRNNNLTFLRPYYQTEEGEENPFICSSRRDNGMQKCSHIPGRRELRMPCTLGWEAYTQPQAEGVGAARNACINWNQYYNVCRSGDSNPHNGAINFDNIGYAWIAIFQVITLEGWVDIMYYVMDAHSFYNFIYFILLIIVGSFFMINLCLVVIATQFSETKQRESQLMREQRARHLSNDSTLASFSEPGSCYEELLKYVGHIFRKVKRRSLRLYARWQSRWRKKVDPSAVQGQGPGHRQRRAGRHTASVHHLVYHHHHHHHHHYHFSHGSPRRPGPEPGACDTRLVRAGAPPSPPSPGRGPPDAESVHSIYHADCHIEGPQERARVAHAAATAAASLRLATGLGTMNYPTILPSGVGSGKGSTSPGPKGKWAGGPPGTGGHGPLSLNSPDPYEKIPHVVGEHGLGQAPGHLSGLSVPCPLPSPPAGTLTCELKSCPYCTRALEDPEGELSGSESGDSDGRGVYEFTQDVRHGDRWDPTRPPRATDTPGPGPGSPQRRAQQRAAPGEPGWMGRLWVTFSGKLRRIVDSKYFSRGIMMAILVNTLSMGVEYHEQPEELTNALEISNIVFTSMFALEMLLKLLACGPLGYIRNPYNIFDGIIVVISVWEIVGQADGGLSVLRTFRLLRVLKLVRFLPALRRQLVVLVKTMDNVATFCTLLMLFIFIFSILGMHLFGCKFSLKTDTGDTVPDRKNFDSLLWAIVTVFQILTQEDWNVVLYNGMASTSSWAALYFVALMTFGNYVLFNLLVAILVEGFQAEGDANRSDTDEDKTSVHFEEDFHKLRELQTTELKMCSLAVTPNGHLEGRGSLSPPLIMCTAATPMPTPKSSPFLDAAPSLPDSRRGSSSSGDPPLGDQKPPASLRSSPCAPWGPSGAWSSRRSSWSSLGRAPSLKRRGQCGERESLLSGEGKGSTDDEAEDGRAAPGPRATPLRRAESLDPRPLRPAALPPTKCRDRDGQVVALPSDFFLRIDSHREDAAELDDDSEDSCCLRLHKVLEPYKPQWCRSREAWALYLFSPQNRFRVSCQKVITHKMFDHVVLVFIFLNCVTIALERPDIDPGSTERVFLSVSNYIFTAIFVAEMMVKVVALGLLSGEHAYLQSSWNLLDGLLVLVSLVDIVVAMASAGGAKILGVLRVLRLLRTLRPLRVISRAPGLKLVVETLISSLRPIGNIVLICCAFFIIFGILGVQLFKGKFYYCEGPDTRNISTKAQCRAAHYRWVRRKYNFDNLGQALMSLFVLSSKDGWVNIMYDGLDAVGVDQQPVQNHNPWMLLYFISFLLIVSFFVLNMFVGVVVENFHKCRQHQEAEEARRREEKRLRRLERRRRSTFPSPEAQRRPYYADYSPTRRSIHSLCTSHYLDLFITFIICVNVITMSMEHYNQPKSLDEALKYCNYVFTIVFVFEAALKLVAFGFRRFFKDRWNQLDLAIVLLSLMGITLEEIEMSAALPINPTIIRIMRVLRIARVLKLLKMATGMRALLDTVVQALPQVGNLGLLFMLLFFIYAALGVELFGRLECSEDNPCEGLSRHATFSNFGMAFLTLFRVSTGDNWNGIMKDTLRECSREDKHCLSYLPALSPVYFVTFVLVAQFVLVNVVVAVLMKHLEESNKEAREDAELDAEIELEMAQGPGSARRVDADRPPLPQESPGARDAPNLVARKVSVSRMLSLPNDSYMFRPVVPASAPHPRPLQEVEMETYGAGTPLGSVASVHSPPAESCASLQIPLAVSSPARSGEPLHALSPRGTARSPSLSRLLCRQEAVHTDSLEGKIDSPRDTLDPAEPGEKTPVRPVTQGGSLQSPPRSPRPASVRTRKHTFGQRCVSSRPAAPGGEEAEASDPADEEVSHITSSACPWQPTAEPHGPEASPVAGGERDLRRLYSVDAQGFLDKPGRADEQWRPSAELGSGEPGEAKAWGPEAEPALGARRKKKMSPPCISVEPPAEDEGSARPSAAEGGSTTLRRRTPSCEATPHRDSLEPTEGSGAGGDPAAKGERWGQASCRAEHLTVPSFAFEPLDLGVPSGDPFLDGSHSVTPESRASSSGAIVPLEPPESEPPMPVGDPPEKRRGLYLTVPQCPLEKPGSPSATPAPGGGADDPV
PLAP activator – PLAP enzyme activators, biochemical, luminescence, HTS; Alkaline phosphatase, placental type (Homo sapiens), P05187; purified PLAP enzyme, luminescent substrate read-out; active compounds read high; activation fold at 20 µM; actives 1.2% (n = 96,000); AID 696, 2007; in the data active = activation fold above about 2
DAT uptake mod – changed hDAT dopamine uptake under cocaine IC80, either direction, primary screen, cocaine antagonist project, cell-based, LLC-PK1 hDAT, [14C]-dopamine uptake, MLSMR. LLC-PK1 hDAT cells, [14C]-dopamine uptake with cocaine IC80; actives deviate in either direction. B-score at 10 µM. actives 1.3% (n = 110,000);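 active = Z score or B-score, a plate-position-corrected score, falls beyond the plate's 99.7% confidence bounds, in either direction; inactive = both scores lie inside the 99.7% bounds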;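 note: scored against the spread of the other compound wells on the same plate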
PostGolgi yeast – phenotypic screen on post-Golgi transport, primary screen. actives 0.9% (n = 98,000). post-Golgi transport phenotypic cell assay. inhibition, % at 10 µM. AID 739, 2007;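 note: yeast cells grown in 1536-well plates; yeast grown about 18 h at 30C before absorbance read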
PostGolgi ctrl – growth inhibition of yeast control strain, primary screen, counter-screen for post-Golgi transport modulator project | inhibition, % at 10 µM | actives 5% (n = 98,000) | AID 738, 2007 | efflux-deficient yeast background strain, growth absorbance A615, 16 h
* marks the source's active call; other numbers are inactive results; x = no result given. Cut-off read from the data, not from the text of the source, unless noted: active = inhibition above about 30%; inactive = the rest.

SMILES	Cav32 inh	PLAP activator	DAT uptake mod	PostGolgi yeast	PostGolgi ctrl
CCOc1ccc(-c2n[nH]c(C)c2Oc2ccc(OC)cc2)c(O)c1	0.24	x	-0.34	12	33*
COc1ccc(C(c2nnnn2C2CCCC2)N2CCC(C)CC2)c(OC)c1 (stereo not given)	x	1.6	-0.077	0	3
O=C(CSc1nnc(-c2ccc(Cl)cc2)n1Cc1ccco1)NCc1ccc2c(c1)OCO2	-5.3*	0.9	-0.26	5	13
C/C=C/Cn1c(SCCCc2ccccc2)nc2c1c(=O)[nH]c(=O)n2C	-2	1.2	0.63	5	41*
Cc1ccc(CN2[C@@H](CC(C)C)COCCS2(=O)=O)cc1	-0.35	x	0.63	x	x
CSc1oc(-c2ccccc2)nc1S(=O)(=O)c1ccc(C)cc1	1	0.9	-0.53	-8	9
CC1CCCCN1CCNS(=O)(=O)c1ccc2c(c1)oc(=O)n2C (stereo not given)	0.22	0.9	-0.032	3	13
CN(C(=O)CSc1nc2ccccc2n1CCc1ccccc1)C1CCS(=O)(=O)C1 (stereo not given)	-0.15	2.3*	1.4	-3	5
Cc1oc(C(C)(C)C)cc1C(=O)N1CCCC1C(=O)O (stereo not given)	0.22	x	1	x	x
CC(C)c1ccc(OCc2nc(-c3ccccn3)no2)c(Br)c1	-2.8	0.9	-0.75	2	38*
c1ccc(CCNc2ncnc3nc[nH]c23)cc1	0.67	2.2*	0.24	1	8
O=C(Cn1ncc2c1-c1ccccc1OC2)Nc1ccc(S(=O)(=O)N2CCCCC2)cc1	-4.6	1.5	1.6	-7	8
COc1ccccc1NC(=O)Cn1cnc2c(cnn2-c2ccc(C)c(C)c2)c1=O	x	0.9	x	3	14
COc1cc(NC(=O)c2cccc(Cl)c2)c(OC)cc1NC(=O)CN1CCOCC1	-0.53	1.5	1.9	-2	14
CCCCOc1ccc(C(=O)N2CCCC2)cc1	0.48	1	0.44	8	8
CCOC(=O)C(=O)/C(C#N)=C/Nc1ccccc1	0.045	1	0.3	-10	11
Cc1ccc2cc(C)c(SCC#N)nc2c1	-1.4	0.9	-0.0042	31*	16
CCCNC(=O)c1c(N)n(-c2cccc(OC)c2)c2nc3ccccc3nc12	-0.54	1.2	0.17	33*	50*
CC1CC1C(=O)OCC(=O)NC(=O)NCc1ccco1 (stereo not given)	0.72	1	-0.68	7	11
CCN(CC(=O)Nc1ccc2c(c1)CCC2)Cc1nc2ccccc2c(=O)[nH]1	-1.9	2.6*	1.5	-1	22
CCOC(=O)Nc1cc(C)ccc1OC	-1.1	1.2	-1.6	1	-5
COc1cc(C2C(C(N)=O)=C(C)Nc3nc(CCCO)nn32)cc(OC)c1OC (stereo not given)	-0.046	1	-0.11	-8	3
CC(=O)Cn1c(C(F)(F)F)nc2ccccc21	-0.27	1.1	0.55	5	3
COc1ccccc1Nc1ncnc2ccccc12	0.92	0.8	-0.33	-5	13
O=C(Cc1c(O)c2ccccc2[nH]c1=O)N(Cc1ccccc1)Cc1ccccc1	-1.7	1	-0.34	36*	14
SMILES	Cav32 inh	PLAP activator	DAT uptake mod	PostGolgi yeast	PostGolgi ctrl
CCN(c1ccccc1)S(=O)(=O)c1ccc(F)cc1C	-3.9	0.9	-0.26	-6	1
CC1CCN(C(=O)c2cc(-c3ccccc3O)on2)CC1	0.09	1	-0.99	-10	35*
Cc1ccc(C(=O)Nn2c(N)c(S(=O)(=O)c3ccc(C)cc3)c3nc4ccccc4nc32)cc1	-5.5*	1	0.19	-3	-1
CCC(=O)N1CCc2cc(S(=O)(=O)NCCCN3CCN(Cc4ccccc4)CC3)ccc21	x	2*	x	-1	6
O=c1[nH]c2cc3c(cc2cc1C(c1nnnn1CC1CCCO1)N1CCCCCC1)OCCO3 (stereo not given)	0.033	1.5	0.53	3	9
COC(=O)c1[nH]c2ccc(Br)cc2c1NC(=O)CN1CCN(C2CCCCC2)CC1	2.6	1.6	2.9*	-7	3
O=C(CSc1nnc(-c2cnccn2)n1Cc1ccco1)c1ccccc1	-0.003	0.9	-1	1	1
COc1ccc2nc(SCC(=O)Nc3ccc(S(=O)(=O)N4CCCC4)cc3)c(C#N)cc2c1	-0.92	1.5	0.82	12	33*
